Records with an inconclusive call do not appear. The source made the active and inactive calls. The call rests on the fitted dose curve. Residues, ends and D or L forms follow the SMILES beside them. *: point of attachment. Octanoyl = CCCCCCCC(=O)*

This test can be described thus: qHTS for inhibitors of Rabies Virus screened against the NCATS CANVASS Library (AID 1347402). Further: 0% is about no effect. Particulars: Rabies virus infection cell assay; series mostly up to 45.9 µM. In general terms: qHTS replaces the single test concentration by a dilution series.
Turning to `C1=C2CCCN[C@@H]2[C@@H]2CCN3CCCC[C@@H]3[C@H](C1)C2`, the compound was called inactive.

`C/C=C/c1cc(OC)c2c(c1)[C@@H](C)[C@H](c1ccc(O)c(OC)c1)O2`: the result was inactive.

Consider `C=C[C@@]1(C)CC[C@@H]([C@H](C)C(=O)/C=C/C(C)(C)O)O1`, for which the call was inactive.

Turning to `C=C1[C@H]2CC[C@@]3(C=CC(=O)[C@@](C)(CCC(=O)Nc4c(O)ccc(C(=O)O)c4O)C3C2)[C@H]1O` (stereo not given in full), the call was inactive.

On to `C=C1C[C@@]23C=CC(=O)[C@@](C)(CCC(=O)Nc4c(OC5O[C@H](CO)[C@@H](O)[C@H](O)[C@H]5O)ccc(C(=O)O)c4O)C2C[C@@H]1CC3` (stereo not given in full), for which the compound was classed as inactive.

In the case of `Cc1cc(O)cc2c1C(=O)c1c(O)cc(O)cc1C2=O`, the compound was classed as inactive.

Take `C/C(=C\[C@H](C)C(=O)CCCC1CC(=O)NC(=O)C1)C(O)[C@@H](C)[C@H](O)C/C=C/CC/C=C/C(=O)O` (stereo not given in full): the result was inactive.

Regarding `COC(=O)c1cccc2oc(-c3cccc4oc(-c5c(C)cccc5O)nc34)nc12`, the result was inactive.

In the case of `COc1ccc([C@@H]2c3cc(OC)c(OC)cc3C(=O)C(C)C2C)cc1OC` (stereo not given in full), the compound was classed as inactive.

Take `CCCCCCCC(=O)N[C@@H](CC(C)C)C(=O)N[C@H](C=O)CCC(=O)O` (Octanoyl-Leu-Glu-aldehyde): the result was inactive.

With `C=C[C@@]1(C)CC[C@@H]([C@H](C)C(C)=O)O1`, the call was inactive.

Take `C[C@@]12CCC[C@@](C)(C(=O)O)[C@H]1CC[C@@]13C[C@@H](CC[C@H]12)[C@](C)(O)C3`: the call was inactive.

For `CC1C(=O)C23CCC1C[C@@]21O[C@H]2C(C)(C)C=CC(=O)[C@@]23COC1=O` (stereo not given in full), the result was inactive.

`COc1ccc2cc(NC(=O)C3=NO[C@H]4[C@H](O)C=C[C@@H](Cl)[C@@]4(O)C3)c(=O)oc2c1OC`: the compound was classed as inactive.

For the compound `CC1(C)CC[C@]2(CO)CC[C@]3(C)C(=CCC4[C@@]5(C)CC[C@H](O)C(C)(C)C5CC[C@]43C)C2C1` (stereo not given in full), the result was inactive.

Turning to `C[C@@H](CCC[C@]1(C)C(=O)C=C[C@]23C[C@H]4C[C@H](O[C@@]4(C)C2)C31)C(=O)N[C@@H](CO)C(=O)O` (stereo not given in full), the result was inactive.

Turning to `CO[C@H]1/C=C/CC[C@@H](S[C@@H]2O[C@H](CO)[C@@H](O)[C@H](O)[C@H]2O)CC(=O)O[C@@H](/C(C)=C/[C@H](C)C(=O)CCCC2CC(=O)NC(=O)C2)[C@@H](C)[C@@H]1O`, the activity change, negative = inhibition was -23.8% [at 0.021 µM] (inactive).

Regarding `C=C1C[C@]23C=CC(=O)[C@@](C)(CCCC(C)C(=O)N[C@@H](CO)C(=O)O)[C@@H]2C[C@@H]1CC3` (stereo not given in full), the outcome was inactive.

Turning to `CCCc1c2c([nH]c(=O)c1C)C(=O)c1[nH]c(=O)c(C)c(CCC)c1C2=O`, the call was inactive.

`O=C1c2c(O)cc(O)cc2OC(c2ccc(O)cc2)C1O` (stereo not given): the call was inactive.

On to `CC1=C(C)C(=O)OC(C(C)C2(O)CCC3C4C5OC5C5(O)CC=CC(=O)C5(C)C4CCC32C)C1` (stereo not given), for which the compound was called inactive.

For the compound `C[C@H]1C[C@@H]([C@@H]2CC[C@]34O[C@H](CC[C@@]35C[C@H](C)C(=O)O5)CN24)OC1=O`, the compound was called inactive.

As for `C/C(=C\[C@H](C)C(=O)/C=C/CC1CC(=O)NC(=O)C1)[C@@H]1OC(=O)CCCC/C=C/[C@H](O)[C@@H](O)[C@@H]1C`, the compound was classed as inactive.

For `C=C1[C@@]2(C)CC3C4(C)CCC(O)C(C)(C)C4CCC3(C)[C@]1(C(=O)OC)C(=O)C(C)(O)C2=O` (stereo not given in full), the call was inactive.

Regarding `Oc1ccc(/C=C2/c3cc(O)cc(O)c3C(c3ccc(O)cc3)[C@H]2c2cc(O)cc(O)c2)cc1` (stereo not given in full), the compound was called inactive.

With `C=C(NC(=O)c1csc(-c2nc3c(cc2O)-c2nc(cs2)C(=O)NC(C(C)O)C(=O)N/C(=C(\C)O)c2nc(cs2)C(=O)NC2c4nc(cs4)C(=O)NC(COC(=O)c4c5c6c(cccc6n4O)COC(=O)[C@@H](OC4C[C@](C)(O)[C@H](N(C)C)[C@H](C)O4)C2OC5)c2nc-3cs2)n1)C(N)=O` (stereo not given in full), the outcome was inactive.

In the case of `CS/C=C/C(N)=O`, the compound was classed as inactive.

In the case of `CC(=O)N[C@H](C)c1nc(/C=C/C=C/C(=O)CC2CC(=O)CC[C@]2(C)O)cs1` (stereo not given in full), the compound was called inactive.

As to `C=C[C@]1(C)CC[C@@H]([C@H](C)C(=O)CC=C(C)C)O1`, the compound was called inactive.

As to `O=C(O)[C@@]12CO[C@@]3(O)C4CCN(CC[C@H]31)[C@H]4c1c2[nH]c2ccccc12`, the outcome was inactive.

For the compound `CC(=O)NC[C@@H]1O[C@H](CC/C=C(C)/C(C)=C/C=O)[C@H](C)C[C@H]1O`, the result was inactive.

With `C/C1=C\CC(=O)/C=C/C=C\c2csc(n2)[C@@H](C)NC(=O)C[C@@](S)([C@@H](C)C(=O)O)CC1`, the outcome was inactive.

In the case of `C[C@@]12CCC[C@@](C)(C(=O)O)[C@H]1C[C@@H](O)[C@@]13C[C@@H](CC[C@@H]21)[C@](C)(O)C3`, the compound was classed as inactive.

For the compound `C[C@@H]1O[C@H](c2c(O)cc(O)c3c(=O)cc(-c4ccc(O)cc4)oc23)[C@H](O)[C@H](O)[C@H]1O`, the call was inactive.

As to `C/C=C/C1C=CC2CC(C)CC(C)C2C1C(=O)CC(=O)NC(CO)C/C=C/CCCCC` (stereo not given), the outcome was inactive.

On to `C/C(=C\[C@@H](C)CC/C=C/CC/C=C/C(=O)O)[C@H](O)[C@H](C)C(=O)CCCC1CC(=O)NC(=O)C1`, for which the call was inactive.

For `C=C1CC[C@@H](O[C@H]2C[C@@](O)([C@H](C)NC(=O)c3[nH]c(C)c(Cl)c3Cl)[C@H](O)[C@@H](C)O2)[C@@H]2C=C[C@H](C)C(/C(O)=C3/C(=O)[C@H](C(C)C)N([C@@H]4O[C@H](C)[C@H](OC(N)=O)[C@H](OC(C)=O)[C@@H]4OC)C3=O)[C@@H]12` (stereo not given in full), the result was inactive.

With `CC[C@@H](c1cc(OC)c(OC)cc1OC)[C@H](C)[C@@H](/C(C)=C/c1cc(OC)c(OC)cc1OC)c1cc(OC)c(OC)cc1OC`, the result was inactive.

In the case of `COc1ccc([C@@H]2CC(=O)c3c(cc(O)c(C/C=C(\C)CCC=C(C)C)c3O)O2)cc1`, the activity change, negative = inhibition was -26.8% [at 9.14 µM] (inactive).

With `C=C(C)[C@@H]1CC[C@]2(C)CC[C@]3(C)[C@H](CC[C@@H]4[C@@]5(C)CC[C@H](O)C(C)(C)[C@@H]5CC[C@]43C)[C@@H]12`, the call was inactive.

The values above are taken from PubChem BioAssay (NCATS).
